Test results from PubChem BioAssay AID1851 (National Center for Advancing Translational Sciences (NCATS), 2009).
Values joined by “and” are separate entries in the source; they are usually repeats but may differ in a detail not shown here. Equal values may be shown once. Screen size: about 16,000 compounds; about 5,800 (36%) were called active. Not shown: some 23% with an inconclusive outcome. Calls follow the shape of the dose curve; as a rule, active = well fitted curve in the direction sought with a large enough effect; inconclusive = small, poorly fitted or top-dose-only effect, or effect the other way; inactive = no such curve, though single readings can be large or run the other way. Some of the results follow. More than one record can exist for a structure, and the calls need not agree.

The molecules below were run against Cytochrome P450 2C19 (Homo sapiens) (UniProt P33261) (assay: Cytochrome panel assay with activity outcomes). Conditions: recombinant CYP, pro-luciferin dealkylation, luminescence, p450-cyp2c19; series mostly up to 57.1 µM.
Cytochrome P450 2C19 (Homo sapiens), sequence (P33261 whole entry, looked up): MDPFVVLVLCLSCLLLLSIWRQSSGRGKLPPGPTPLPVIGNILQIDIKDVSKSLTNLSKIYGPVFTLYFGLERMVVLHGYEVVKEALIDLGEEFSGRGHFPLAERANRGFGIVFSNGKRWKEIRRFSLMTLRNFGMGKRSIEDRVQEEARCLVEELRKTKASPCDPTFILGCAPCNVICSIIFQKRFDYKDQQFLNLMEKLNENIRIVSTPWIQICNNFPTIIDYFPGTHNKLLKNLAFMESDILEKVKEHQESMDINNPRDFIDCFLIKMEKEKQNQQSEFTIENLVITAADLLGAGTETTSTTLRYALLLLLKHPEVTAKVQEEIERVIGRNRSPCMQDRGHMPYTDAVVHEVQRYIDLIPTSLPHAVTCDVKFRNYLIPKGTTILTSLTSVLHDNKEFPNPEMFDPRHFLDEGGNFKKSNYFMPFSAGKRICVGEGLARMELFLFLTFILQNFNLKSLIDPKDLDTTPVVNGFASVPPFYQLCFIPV
% is scaled to controls: 0 for no effect and ±100 for the full control effect.

Structure (SMILES) | activity, negative = inhibition | AC50
Cc1cc(C)c(S(=O)(=O)Nc2ccccc2C(F)(F)F)c(C)c1 |  | 0.1 µM (active)
Cc1ccc(C(=O)NC(=S)NCC(=O)c2ccccc2)cc1 |  | inactive
N[C@@H](C(=O)O)c1ccc(C(=O)O)c(C(=O)O)c1 |  | 316 nM (active) and inactive and 3.16 µM (active)
COCCNc1ncnc2ccc(-c3ccc(C(=O)N(C)C)cc3)cc12 |  | inactive
O=C(Nc1cccc(-c2nc3ccccc3s2)c1)c1ccc2c(c1)OCO2 |  | 7.08 µM (active)
O=[N+]([O-])c1cc(F)c(N2CCOCC2)cc1N1CCCCC1 |  | 3.98 µM (active)
COc1ccc(NC2=NC(=S)N(c3ccc(C)cc3)C23CCCCC3)cc1 |  | inactive
Cn1c(=O)c(-c2ccc(Cl)cc2)nc2cnc(Nc3ccccc3)nc21 |  | inactive
Cc1cccc(N(CC(=O)NCCSCc2ccco2)S(=O)(=O)c2ccccc2)c1 |  | 2.51 µM (active)
Cc1nn(-c2ccc(Cl)cc2)c2sc(C(=O)c3c(N)n(C)c(=O)n(C)c3=O)cc12 |  | inactive
Nc1cc(=O)nc(SCC(=O)Nc2cccc3ccccc23)n1CCc1ccccc1 |  | 14.1 µM (active)
FC(F)(F)c1cccc(N2CCN(CC3CC4C=CC3C4)CC2)c1 (configuration not stated) |  | 8.91 µM (active)
CC(O)(CS(=O)(=O)Cc1ccc(Cl)cc1)C(=O)Nc1cccc(C(F)(F)F)c1 (configuration not stated) |  | 7.94 µM (active)
CCCCCCOC(=O)C(C#N)c1nc2ccccc2nc1N1CCN(CC)CC1 (configuration not stated) |  | 8.91 µM (active)
COc1ccccc1/C=N/NC(=Nc1ccc(C)cc1)c1nc2ccccc2s1 |  | inactive
NCC[C@H](O)C(=O)N[C@H]1C[C@@H](N)[C@@H](O[C@H]2O[C@@H](CN)[C@@H](O)[C@@H](O)[C@@H]2O)[C@@H](O)[C@@H]1O[C@H]1O[C@@H](CO)[C@@H](O)[C@@H](N)[C@@H]1O |  | inactive
Cn1c(SCc2nnc(-c3ccc(F)cc3)o2)nnc1C1COc2ccccc2O1 (configuration not stated) |  | 17.8 µM (active)
Cc1ccc(-c2noc(CN3CCN(C(c4ccccc4)c4ccccc4)CC3)n2)cc1 |  | 17.8 µM (active)
CCCCOc1ccc(CN2CCC(O)CC2)cc1 |  | inactive
C/C(CC(=O)Nc1cc(C)ccn1)=N\NC(=O)COc1cccc(C)c1 |  | 25.1 µM (active)
COc1ccc(C(=O)Nc2ccc(NC(=O)c3ccco3)c(Cl)c2)cc1OC |  | inactive
Cc1nn(CC(=O)NCCN2CCOCC2)c(C)c1[N+](=O)[O-] |  | inactive
CCCC[S@@](=N)(=O)CC[C@@H](N)C(=O)O |  | inactive
O=S(=O)(NCc1cn2ccsc2n1)c1ccc(Oc2ccccc2)cc1 |  | 10 µM (active)
c1ccc2c(NC3CCNCC3)nc(-c3ccoc3)nc2c1 |  | inactive

Structure (SMILES) | activity, negative = inhibition | AC50
C[C@@H]1O[C@H](O[C@@H]2[C@H](C)O[C@H](O[C@@H]3[C@H](C)O[C@H](O[C@H]4CC[C@]5(C)[C@@H](CC[C@@H]6[C@H]5C[C@@H](O)[C@]5(C)[C@@H](C7=CC(=O)OC7)CC[C@]65O)C4)C[C@@H]3O)C[C@@H]2O)C[C@H](O)[C@@H]1O |  | inactive
Cc1c(Cl)c([N+](=O)[O-])nn1Cc1ccc(C(=O)N/N=C\c2cc(Cl)ccc2O)o1 |  | 1.78 µM (active)
C[C@@H](C[N+](C)(C)C)OC(N)=O |  | inactive
COc1ncc2nc(-c3ccc(F)cc3)c(=O)n(C)c2n1 |  | inactive
OCCN(CCO)c1ncnc2nc[nH]c12 | -23.9% [at 11.4 µM] (inactive) | 
COCc1nc2c([nH]1)c(=O)n(C)c(=O)n2CC(C)C |  | inactive
CCC(C)(C)n1nnnc1C(c1ccc(C)cc1)N1CCC(C)CC1 (configuration not stated) |  | 14.1 µM (active)
Cc1ccc(S(=O)(=O)N[C@H]2COC(=O)[C@H](C)COC(=O)[C@H](C)NC(=O)C/C=C\[C@H]2C)cc1 | 16.6% [at 11.4 µM] (inactive) | 
CSC1=N/C(=C\c2ccc(C)cc2)C(=O)S1 |  | 7.94 µM (active)
C[C@H]1NC(=O)NC1=O |  | inactive
NC(=O)c1ccc([N+](=O)[O-])cc1SCc1ccccc1 |  | 10 µM (active)
C[C@@H](C(=O)O)c1ccc(C(=O)c2ccccc2)s1 |  | 3.98 µM (active)
CC(=O)N1CCC2(CCCN(Cc3ccccc3)C2)CC1 |  | inactive
CCCc1nc2ccccc2c(C(=O)OCC(=O)Nc2cccc(S(=O)(=O)N3CCOCC3)c2)c1CC |  | 3.55 µM (active)
COc1ccc(-c2nnc(-c3cccnc3)o2)cc1 |  | 17.8 µM (active)
NC(=O)c1ccc(NC(=O)C2CCCO2)cc1 (configuration not stated) |  | inactive
CN1CCN(c2ncc3nc(-c4ccc(Cl)cc4)c(=O)n(Cc4cccs4)c3n2)CC1 |  | inactive
O=C(CN1CCN(c2ccc(Cl)cc2)CC1)Nc1cccc(F)c1 |  | 5.01 µM (active)
CS(=O)(=O)Nc1cccc(-c2ccc3ncnc(N4CCOCC4)c3c2)c1 |  | inactive
O=C(Cn1cnc([N+](=O)[O-])c1)NCc1ccc(F)cc1 |  | inactive
CO[C@]1(C2=NCCN2)COc2ccccc2O1 |  | inactive
O=S1(=O)C=C(Oc2ccc3ccccc3c2)c2ccccc21 |  | 3.55 µM (active)
CC1(CCC(=O)OC2CCCCC2)OCCO1 | -35.8% [at 11.4 µM] (inactive) | 
C[C@]1(c2ccccc2)O[C@@H]2C[C@@H]3[C@@H]4CCC5=CC(=O)C=C[C@@]5(C)[C@]4(F)[C@H](O)C[C@]3(C)[C@@]2(C(=O)CO)O1 | -7.02% [at 11.4 µM] (inactive) | 
Cn1c(SC2CCCCC2=O)nnc1-c1ccncc1 (configuration not stated) |  | 7.08 µM (active)

Structure (SMILES) | activity, negative = inhibition | AC50
O=C(O)/C(=C\c1ccccc1)c1ccccc1 | 11.9% [at 11.4 µM] (inactive) | 
COc1cccc(-c2cncnc2NCCc2c[nH]c3ccc(OC)cc23)c1 |  | 0.316 µM (active)
COc1ccc2[nH]cc(CCNc3ccnc(-c4cccc(NS(C)(=O)=O)c4)n3)c2c1 |  | 10 µM (active)
CN1CCN(C2=Nc3ccccc3Oc3ccc(Cl)cc32)CC1 |  | inactive
CCC[C@H](Sc1nc(N)nc2nc[nH]c12)C(=O)O | 25% [at 11.4 µM] (inactive) | 
CCC(Sc1nc(=O)cc(N)n1CCc1ccccc1)C(=O)Nc1ccccc1C#N (configuration not stated) |  | 11.2 µM (active)
COc1ccc(CCNc2nc(-c3cccnc3)cs2)cc1OC |  | 1.41 µM (active)
COc1ccc(C(NC(=O)c2ccc(-c3ccccc3)cc2)c2ccccc2)cc1 (configuration not stated) |  | inactive
O=C(c1ccccc1)c1cc(F)c(N2CCOCC2)cc1Cl |  | 0.708 µM (active)
Cn1c(N)c(N=Nc2ccc(S(N)(=O)=O)cc2)c(=O)n(C)c1=O | 76% [at 11.4 µM] (inactive) | 
N=c1sc2ccccc2n1CCS (tested in a mixture with another compound) |  | 1.58 µM (active)
O=C(N/N=C/c1ccc(Br)s1)c1ccccc1[N+](=O)[O-] |  | 12.6 µM (active)
N[C@H](CCCP(=O)(O)O)C(=O)O |  | inactive
CCCCCCCC/C=C\CCCCCCCC(=O)NCc1ccc(O)c(OC)c1 |  | inactive
Cc1cnc(CNc2ccnc(-c3c(C)noc3C)n2)cn1 |  | inactive
N[C@@H](Cc1[nH]nc2ccccc12)C(=O)O | 2.15% [at 11.4 µM] (inactive) | 
CCOC(=O)C(NC(C)=O)C(OC(C)=O)c1cccc(N(CCO)CCO)c1 (configuration not stated) |  | inactive
O=S(=O)(c1ccccc1)N1CN2CN(C1)CN(S(=O)(=O)c1ccccc1)C2 | -18.2% [at 11.4 µM] (inactive) | 
COc1cc2c(cc1OC)-c1cc(NCc3ccccn3)nc(=O)n1CC2 |  | inactive
COc1cccc(Cn2c(=O)c(-c3ccc(Cl)cc3)nc3cnc(N4CCNCC4)nc32)c1 |  | 25.1 µM (active)
COc1ncnc(NS(=O)(=O)c2ccc(N)cc2)c1OC |  | inactive
CN(C)C(=O)c1ccc(-c2cc(NCc3cccnc3)ncn2)cc1 |  | inactive
CCn1c(SCc2ccc(C(=O)Nc3nccs3)cc2)nnc1-c1ccc(NC(C)=O)cc1 |  | 5.01 µM (active)
CC(=O)NS(=O)(=O)c1ccc(NC(=S)NC(=O)c2ccco2)cc1 |  | inactive
COc1cccc(CN2C(=O)N(C(C)C)C(N(O)C(=O)NC(C)C)C2(C)C)c1OC (configuration not stated) |  | 14.1 µM (active)

Structure (SMILES) | activity, negative = inhibition | AC50
c1cncc(CNc2ncncc2-c2cccnc2)c1 |  | inactive
O=C(CC(=O)c1ccncc1)c1ccccc1 |  | 0.398 µM (active)
O=C(NC1CCCCC1)C(c1cccs1)N(C(=O)C(F)(F)F)c1ccccc1 (configuration not stated) |  | 1.58 µM (active)
COc1ccccc1NC(=O)C1=C(C)Nc2nc(-c3ccc(N(C)C)cc3)nn2C1c1ccncc1 (configuration not stated) |  | 14.1 µM (active)
O=C(Nc1ccccc1)c1cc(-c2ccccc2Cl)no1 |  | 2.82 µM (active)
CN(C)C(=O)c1ccc(-c2cc(NCc3ccccc3)ncn2)cc1 |  | inactive
Cc1cccc(CNc2ncncc2-c2ccc3c(c2)OCO3)c1 |  | 0.501 µM (active)
O=c1c(-c2cccs2)nc2cncnc2n1Cc1ccccc1 |  | 1 µM (active)
Cc1ccccc1NC(=O)CSc1nnc(-c2ccccc2)n1-c1ccccc1 |  | 2.24 µM (active)
O=C(CSc1nc2ccccc2c(=O)n1NC(=O)Cc1ccccc1)NCc1ccccc1Cl |  | 0.794 µM (active)
CC(C)NC[C@@H](O)COc1cccc2ccccc12 |  | inactive
COc1cc(-c2nnc(SC/C=C/c3ccccc3)n2N)cc(OC)c1OC |  | 15.8 µM (active)
COc1cccc(Cn2c(=O)cnc3cnc(N4CCN(C)CC4)nc32)c1 |  | inactive
CCN(Cc1cc(Cl)cc(C)c1O)Cc1c(O)ccc2ccccc12 |  | 1.26 µM (active)
CCC(=O)NC(NC(=O)CC)C(Cl)Cl |  | inactive
C=CCNC(=O)c1onc(CSc2ccc(F)cc2)c1C(=O)O |  | 5.62 µM (active)
c1ccc2c(c1)nnn2CN1CCOCC1 | 22.7% [at 11.4 µM] (inactive) | 
Cc1cccc(NCCNc2cccc(C)c2)c1 |  | 2.82 µM (active)
CCOc1ccc(N2C(=O)/C(=C/c3cc(OC)c(OC)c(OC)c3)N(CC(=O)OC)C2=S)cc1 |  | 3.55 µM (active)
CC(C)CN1CCC2(CC1)CCN(C(=O)c1cc(C(F)(F)F)cc(C(F)(F)F)c1)CC2 |  | inactive
CCN(C(=S)Nc1ccccc1F)C1CCCCC1 |  | 3.98 µM (active)
Cc1onc(-c2ccccc2)c1C(=O)NCCc1c[nH]c2ccccc12 |  | 1.78 µM (active)
